Test results reported in PubChem BioAssay AID488864 (Broad Institute, 2010).
Results with a measured potency or affinity are listed apart. Calls of active or inactive are those of the source.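 Rule for the calls: active = ATP signal reduced by compound, with fitted active dose under ten times the top valid tested dose; inactive = the rest, compounds that increase ATP levels included.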

Assay: INS-1E beta-cell viability without cytokines, dose response, cytotoxicity control for beta-cell cytokine protection project, CellTiter-Glo luminescence, dry powder (AID 488864)
Conditions: INS-1E rat beta cells, 48 h, no cytokines; series mostly up to 26 µM

SMILES | outcome
CNC[C@@H]1Oc2c(NC(=O)Nc3cccc4ccccc34)cccc2C(=O)N([C@@H](C)CO)C[C@H]1C | inactive
COc1ccc(S(=O)(=O)N(C)C[C@@H]2Oc3c(NC(=O)c4cnccn4)cccc3C(=O)N([C@@H](C)CO)C[C@H]2C)cc1 | inactive
N#Cc1ccc2cc(Br)c(C(F)(F)P(=O)(O)O)cc2c1 | inactive
C[C@@H]1CN([C@@H](C)CO)C(=O)c2cccc(NC(=O)Nc3cccc4ccccc34)c2O[C@H]1CN(C)C(=O)Nc1ccc(C(F)(F)F)cc1 | inactive
C[C@@H]1CN([C@@H](C)CO)C(=O)c2cccc(NC(=O)Nc3ccc(F)cc3)c2O[C@H]1CN(C)S(=O)(=O)c1ccc(F)cc1 | inactive
COc1ccc(S(=O)(=O)N(C)C[C@@H]2Oc3c(NS(=O)(=O)c4cn(C)cn4)cccc3C(=O)N([C@@H](C)CO)C[C@H]2C)cc1 | inactive
C[C@@H]1CN([C@@H](C)CO)C(=O)c2cccc(NC(=O)Nc3cccc(Cl)c3Cl)c2O[C@H]1CN(C)S(=O)(=O)c1ccc2c(c1)OCCO2 | inactive
COc1ccc(S(=O)(=O)N(C)C[C@@H]2Oc3c(NC(=O)Nc4cccc5ccccc45)cccc3C(=O)N([C@H](C)CO)C[C@@H]2C)cc1 | inactive
COc1cccc(S(=O)(=O)N(C)C[C@@H]2Oc3c(NC(=O)Nc4cccc5ccccc45)cccc3C(=O)N([C@@H](C)CO)C[C@H]2C)c1 | inactive
C[C@@H]1CN([C@@H](C)CO)C(=O)c2cccc(NC(=O)Nc3cccc4ccccc34)c2O[C@H]1CN(C)CC1CC1 | inactive
C[C@@H]1CN([C@@H](C)CO)C(=O)c2cccc(NC(=O)Nc3cccc4ccccc34)c2O[C@H]1CN(C)S(=O)(=O)c1ccc2ncsc2c1 | inactive
COc1ccc(S(=O)(=O)N(C)C[C@@H]2Oc3c(NC(=O)Nc4ccc(C(F)(F)F)cc4)cccc3C(=O)N([C@@H](C)CO)C[C@H]2C)cc1 | inactive
COc1ccc(S(=O)(=O)N(C)C[C@@H]2Oc3c(NC(=O)C4CCCCC4)cccc3C(=O)N([C@@H](C)CO)C[C@H]2C)cc1 | inactive
C[C@@H]1CN([C@@H](C)CO)C(=O)c2cccc(NS(=O)(=O)c3ccccc3)c2O[C@H]1CN(C)Cc1ccc(C(F)(F)F)cc1 | inactive
COc1ccc(S(=O)(=O)N(C)C[C@@H]2Oc3c(NC(=O)Nc4cccc5ccccc45)cccc3C(=O)N([C@@H](C)CO)C[C@@H]2C)cc1 | inactive
COc1ccc(NC(=O)Nc2cccc3c2O[C@@H](CN(C)S(=O)(=O)c2ccc(OC)cc2)[C@H](C)CN([C@@H](C)CO)C3=O)cc1 | inactive
COc1ccc(S(=O)(=O)N(C)C[C@@H]2Oc3c(NC(=O)c4ccc(-c5nccs5)cc4)cccc3C(=O)N([C@@H](C)CO)C[C@H]2C)cc1 | inactive
COc1ccc(S(=O)(=O)N(C)C[C@H]2Oc3c(NC(=O)Nc4cccc5ccccc45)cccc3C(=O)N([C@@H](C)CO)C[C@@H]2C)cc1 | inactive
COc1ccc(S(=O)(=O)N(C)C[C@@H]2Oc3c(NC(=O)Nc4cccc5ccccc45)cccc3C(=O)N([C@@H](C)CO)C[C@H]2C)c(OC)c1 | inactive
COc1ccc(S(=O)(=O)N(C)C[C@@H]2Oc3c(NC(=O)Nc4cccc5ccccc45)cccc3C(=O)N([C@H](C)CO)C[C@H]2C)cc1 | inactive
C[C@@H]1CN([C@@H](C)CO)C(=O)c2cccc(NC(=O)Nc3cccc4ccccc34)c2O[C@H]1CN(C)S(=O)(=O)c1ccc(Cl)cc1 | inactive
COc1ccc(S(=O)(=O)N(C)C[C@@H]2Oc3c(NC(=O)Nc4cccc5ccccc45)cccc3C(=O)N([C@@H](C)CO)C[C@H]2C)cc1Cl | inactive
COc1ccc(S(=O)(=O)N(C)C[C@@H]2Oc3c(NC(=O)Nc4c(C)noc4C)cccc3C(=O)N([C@@H](C)CO)C[C@H]2C)cc1 | inactive
COc1ccc(S(=O)(=O)N(C)C[C@@H]2Oc3ccc(NC(=O)Nc4cccc5ccccc45)cc3C(=O)N([C@@H](C)CO)C[C@H]2C)cc1 | inactive
C[C@@H]1CN([C@@H](C)CO)C(=O)c2cccc(NC(=O)Nc3cccc4ccccc34)c2O[C@H]1CN(C)S(=O)(=O)c1ccc2c(n1)N(C)CCO2 | inactive
C[C@@H]1CN([C@H](C)CO)C(=O)c2cccc(NC(=O)Nc3ccccc3)c2O[C@H]1CN(C)S(=O)(=O)c1ccc(F)cc1 | inactive
COc1ccc(S(=O)(=O)N(C)C[C@@H]2Oc3c(NC(=O)Nc4ccc5c(c4)OCO5)cccc3C(=O)N([C@@H](C)CO)C[C@H]2C)cc1 | inactive
COc1ccc(S(=O)(=O)N(C)C[C@@H]2Oc3c(NC(=O)Nc4ccc(F)cc4)cccc3C(=O)N([C@H](C)CO)C[C@H]2C)cc1 | inactive
